Z-score data for 62 compounds are collected here from PubChem BioAssay AID1628 (Sanford-Burnham Center for Chemical Genomics, 2009).

The whole screen tested about 190,000 compounds, of which about 930 (0.49%) were called active. The list shows a part of the results. Measured potencies and affinities stand elsewhere. A number with no mark means an inactive call.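 How the source made its calls: active means z-score of insulin promoter reporter brightness in nuclei below -3 at 5 µM, with at least 500 cells counted; inconclusive means wells with under 500 cells, flagged as toxic or sparse; inactive means the rest.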

The experiment in a line: insulin promoter down-regulators in MIN6 cells, imaging, high-content screening, mouse beta cells (AID 1628). Conditions: MIN6 insulin promoter GFP reporter, at 5 µM, hits give low values.
For the compound `CCCCCCc1cc2cc(-c3nnc(-c4ccccc4O)o3)c(=O)oc2cc1O`, the z-score is 7.49. For the compound `C=CCn1c(-c2oc3nc(-c4ccccc4)cc(-c4ccccc4)c3c2N)n[nH]c1=S`, the z-score was 5.57. For the compound `CC(C)(C)NC(=S)N/N=C\c1ccc(-c2ccc([N+](=O)[O-])cc2)o1`, the z-score was 14.4.

Regarding `COc1ccc2c(=O)c(-c3ccccc3)coc2c1`, the z-score was -0.45.

Turning to `CC(C)(C)c1nc2ccccc2c2nnc(SCC(=O)NCc3ccco3)n12`, the z-score is 1.35.

For the compound `COc1cc2cc(C)c3nnc(SCC(=O)Nc4cc(C)on4)n3c2cc1OC`, the z-score is 5.98. With `Cc1nc2ccc(NC(=O)c3cc(S(=O)(=O)N4CCOCC4)ccc3C)cc2s1` the figure was -3 (active); with `CC(C)(C)c1ccc(OCC(=O)Nc2ccc3c4c(cccc24)C(=O)NC3=O)cc1`, 5.3; with `Cn1c(=O)[nH]c(=O)c2c1nc(N1CCCCC1)n2CCCSc1nc2ccccc2s1`, 0.01. As to `c1ccc(-c2csc(-n3cnnn3)n2)cc1`, the z-score was 3.13. With `O=C1CC(=O)C(n2cncn2)C(c2ccc(Cl)cc2)C1` (configuration not stated) the figure was -5.08 (active); with `CCOc1cc(C)c(S(=O)(=O)Nc2ccc3cn[nH]c3c2)cc1C`, 4.24; with `CCC(/C=C1\Sc2ccc(OC)cc2N1CC)=C\c1sc2ccc(OC)cc2[n+]1CCCS(=O)(=O)[O-]`, -3.29 (active).

With `CC1(C)NC(=O)N(CCCCOc2ccc3c(c2)CCC3)C1=O`, the z-score is -1.15. As for `Cc1cccc(NC(=S)NNC(=O)c2csc(C(C)C)c2)c1`, the z-score was 1.31.

Turning to `CSC1=NC(C)(C)CC2(C)Nc3ccccc3N12` (configuration not stated), the z-score is -3.03 (active). With `COC(=O)c1cc2occc2n1Cc1c(F)cccc1Cl` the figure was 3.08. With `CC1(C)OC(=O)N(CC(=O)Nc2cccc(C(F)(F)F)c2)C1(C)O` (configuration not stated), the z-score is 0.44.

`CCN(c1ccccc1)S(=O)(=O)c1ccc(C(=O)Nc2nnc(C3CC3)o2)cc1`: the z-score is -3.06 (active).

As to `CCc1cc2c(N3CCN(c4nnc(CC)s4)CC3)ncnc2s1`, the z-score was -5.09 (active). As to `O=[N+]([O-])c1ccc2c(c1)C(N1CCOCC1)/C(=C/COc1ccc3ccccc3c1Br)O2` (configuration not stated), the z-score was -5.36 (active). For `Cc1ccc(-n2cc(-c3ccc([N+](=O)[O-])cc3)[nH]c2=S)c(C)c1`, the z-score is -6.17 (active). For the compound `CC(C)C1S/C(=N/N=C/c2ccco2)NC1=O` (configuration not stated), the z-score was 3.25.

For `CCOc1ccccc1C(=O)NCC(=O)O`, the z-score is 0.62. With `CCn1c(SCC(=O)Nc2nc3ccc(OC)cc3s2)nc2c1c(=O)n(C)c(=O)n2C` the figure was -3.33 (active).

Regarding `O=C(c1ccccn1)N1CCN(S(=O)(=O)c2ccc3ccccc3c2)CC1`, the z-score is 3.58.

As to `O=C(CN1CCN(Cc2ccc3c(c2)OCO3)CC1)N1CCc2[nH]c3ccccc3c2C1`, the z-score is -4.04 (active). The same measure for `Cc1cc(C)nc(SCC(=O)Nc2ccc(N3CCOCC3)c(Cl)c2)n1`: -11 (active). With `COC(=O)c1ccccc1NC(=S)N1CCC(N2CCCCC2)CC1` the figure was 1.65. With `CCN(CCNC(=O)C1CCCN(S(=O)(=O)CC)C1)c1ccccc1` (configuration not stated), the z-score is 3.08. With `Cc1ccc(NC(=O)/C=C/c2ccc([N+](=O)[O-])s2)cc1` the figure was 16.6.

For `Cc1cc2oc(=O)cc(CN3CCN(S(=O)(=O)c4ccc5c(c4)OCCO5)CC3)c2cc1C`, the z-score is -4.33 (active). For the compound `CN(C)S(=O)(=O)Oc1cccc(C(=O)Nc2ccc([N+](=O)[O-])cc2)c1`, the z-score is 3.38. With `CCOC(=O)c1[nH]c2ccc(OC)cc2c1NS(=O)(=O)c1ccc(Cl)s1` the figure was -4.98 (active).

`COc1cc(C)nc(N2CCCC(C(=O)Nc3cccc(Cl)c3C)C2)n1` (configuration not stated): the z-score was 3.87. With `Nc1c(C(=O)NC2CCCC2)sc2nc(-c3cccs3)ccc12` the figure was 3.89; with `N#C/C(=C/c1ccc(N2CCOCC2)o1)c1nc2ccccc2[nH]1`, 15. The same measure for `CC(C)(C)C(=O)/C=c1\s/c(=C\c2ccc(-c3ccc([N+](=O)[O-])cc3)o2)c(=O)n1CC(=O)NC(N)=O`: 17.1. For `Cc1cc(C)nc(NS(=O)(=O)c2ccc(NC(=O)c3ccc4c(c3)OCO4)cc2)n1`, the z-score was -0.38. For the compound `Cc1ccc(C(C#N)c2ccc(C(=O)c3ccc(F)cc3)cc2)cc1` (configuration not stated), the z-score was -4.77 (active).

On to `Cc1cc2ccccn2c1C(=O)c1ccncc1`, for which the z-score was -8.28 (active). Regarding `CCc1ccc(N2CC(O)(c3cccs3)[N+]3=C2SCCC3)cc1` (configuration not stated), the z-score is -3.76 (active). With `O=C1S/C(=C/c2ccc(N3CCOCC3)o2)C(=O)N1Cc1ccc(F)cc1` the figure was 11.4; with `Cc1ccc(C2C3CN(C(C)C)CC=C3C(C#N)=C(N)C2(C#N)C#N)cc1` (configuration not stated), 10.3. With `COc1ccc(CN(CC2CCC(C(=O)O)CC2)C(=S)Nc2cccc(C)c2)cc1` (configuration not stated) the figure was 3.65; with `CCOC(=O)c1ccc2c(c1)nc(C1CCN(S(=O)(=O)c3cccs3)CC1)n2CC`, -4.13 (active). As to `Cc1ccc(-n2c(C)nc3oc4ccccc4c(=O)c3c2=O)cc1`, the z-score is 3.88.

`COC(=O)c1sccc1NC(=O)c1cc(OC)c(OC)c(OC)c1`: the z-score is 3.71. The same measure for `Cc1c(-c2cc(C(=O)O)on2)cnn1C`: 1.94; for `Cc1ccc(-n2c(O)c(/C=N/NC(=O)C3COc4ccccc4O3)c3ccccc3c2=O)cc1` (configuration not stated): 3.14.

`O=C(O)c1ccc(N2C(=O)Nc3ccccc3N2O)cc1`: the z-score was 2.34. For `O=C(O)CC12CSc3[nH]c(=O)sc3C1c1ccccc1OC2=O` (configuration not stated), the z-score was 3.25.

As to `COCCCNC(=O)c1c(N)n(/N=C/c2cccnc2)c2nc3ccccc3nc12`, the z-score was -3.07 (active). With `Cc1ccc(-c2cn3nc(-c4ccccc4)c(-c4ccccc4)nc3n2)cc1` the figure was 8.16; with `COC(=O)c1sc(NC(=O)c2ccco2)nc1C`, 1.53.

Turning to `Cc1ccccc1NC(=O)/C(=C\c1cccs1)NC(=O)c1ccco1`, the z-score is -5.39 (active). The same measure for `CCN(CC)c1ccc2cc(-c3nnc(-c4ccccc4)o3)c(=O)oc2c1`: 15.1; for `CC1(C)Cc2c(ccc3ccccc23)C(c2cc3ccccc3oc2=O)=N1`: 4.19. On to `CCN(CC)c1ccc2cc(-c3nnc(-c4ccncc4)o3)c(=O)oc2c1`, for which the z-score is 4.43.

On to `O=C(Cn1ncn2c(cc3ccccc32)c1=O)NCc1ccco1`, for which the z-score was 3.78.

`N#C/C(=C/c1ccc(N2CCOCC2)o1)c1ccc(Cl)cc1`: the z-score was 7.33. `S=C(Nc1ccc(Oc2ccc(NC(=S)NC3CCCCC3)cc2)cc1)NC1CCCCC1`: the z-score is -5.62 (active).
